Experimental data taken from PubChem BioAssay (NCATS).
Inconclusive results are not listed. Entries that show only a call come without a potency. Values without a mark were called inactive. Active and inactive are the calls of the source. Calls come from the whole dose curve; as a rule, active = well fitted cell-killing curve with a large enough effect; inconclusive = small, poorly fitted or top-dose-only effect, or effect the other way; inactive = no such curve, though single readings can be large or run the other way.

Assay: Viability qHTS for spleen associated tyrosine kinase inhibitor (SYKi) naive MV4-11 cells (AID 1963823); note: nearly all actives have a fitted effect of over 40% in size
Conditions: MV4-11 AML viability, CellTiter-Glo luminescence, 72 h; series mostly up to 45 µM
Text: Department of Medicine, Hematology/Oncology
University Hospital Frankfurt, Germany.
Trials have shown promising clinical activity of the selective SYK inhibitor entospletinib in patients with high expressing HOXA9/MEIS1 acute leukemias. As the development of resistance mechanisms is a common problem in the use of targeted drugs, we performed a chemical library screen to identify drug sensitivities in SYK inhibitor resistant AML cells. […] Glucocorticoids are potent immunosuppressants which work in part by inhibiting the transcription of cytokine genes.
Described herein is a viability screen to look for activity in the SYK inhibitor naive cell line against four NCATS compound libraries (MIPE 5.0, NPC, NPACT, and Kinase) totaling 11372 compounds. Active hits were reacquired for confirmation and further secondary assay testing.
SEQUENCE No. (e.g., 1, 2, 3, etc.); […] (e.g., Cells, Incubation, Reagent, etc.); VALUE; DESCRIPTION.
1; Media; 2uL; white, solid-bottom Corning assay plate.
2; Compounds; 23nL; Echo acoustic dispenser.
3; Cell; 5uL; 500 cells per well.
4: Incubation; 72hr; 37 C, 5% CO2, 95% humidity.
5; Reagent; 3uL; CellTiter-Glo reagent (Promega).
6; Incubation; 10min; room temperature.
7; Detection; Luminescence; ViewLux plate reader (PerkinElmer).
NOTES (numbers refer to Sequence numbers above
1. Quantitative high-throughput screening (qHTS) of small molecule compounds was conducted on naive SYKi MV4-11 cell line.
2. Twenty-three nanoliter of small molecule compounds were added to each assay plates using the Echo acoustic dispenser (Beckman Coulter).
3. Cells were seeded into the assay plates at a final density of 500 cells in 5uL of media per well using the Multi-drop Combi dispenser.
4. Plates were covered with stainless steel gasketed lids and incubated for 72 hours at standard cell culture conditions.
5. Viability was assessed by adding 3uL of CellTiter-Glo detection reagent (Promega).
6. Plates were covered with gasket lids and incubated for 10 minutes at room temperature.
7. Luminescence was measured on a ViewLux plate reader (PerkinElmer).
Potency is the fitted concentration of half-maximal effect.

Which Potency does the source give for `c1cc(CN2CCCNCCNCCCNCC2)ccc1CN1CCCNCCNCCCNCC1` here?
Its Potency is “inactive”.

Which viability (% of control) does the source give for `C[C@@H]1CC[C@]2(C(=O)O[C@@H]3O[C@H](CO[C@@H]4O[C@H](CO)[C@@H](O[C@@H]5O[C@@H](C)[C@H](O)[C@@H](O)[C@H]5O)[C@H](O)[C@H]4O)[C@@H](O)[C@H](O)[C@H]3O)CC[C@]3(C)C(=CCC4[C@@]5(C)C[C@@H](O)[C@H](O)[C@@](C)(CO)C5CC[C@]43C)C2[C@H]1C` (stereo not given in full) here?
The viability (% of control) was 87.5% [at 9.25 µM].

For `COc1cc(C=C2CCC/C(=C\c3ccc(O)c(OC)c3)C2=O)ccc1O`, which Potency is on record?
Its Potency is 3.76 µM (active).

For `Cc1ncc([N+](=O)[O-])n1C[C@H](O)CN1CCOCC1`, which Potency is on record?
The Potency was “inactive”.

For `CC/C=C\[C@H](O)[C@H](O)C1=C(C)C(=O)[C@]2(O1)C(=O)N[C@@](O)(C(=O)c1ccccc1)[C@@H]2O`, which Potency is on record?
Its Potency is “inactive”.

With `CC1=C(C)C(=O)OC(C(C)C2C(O)CC3C4C5OC5C5(O)CC(OC6OC(CO)C(O)C(O)C6O)CC(O)C5(C)C4CCC32C)C1` (stereo not given) as the compound, how does the Potency read?
The Potency was “inactive”.

For `NC(=NCc1ccccc1)NC(=O)c1nc(Cl)c(N)nc1N`, which Potency is on record?
The Potency was 3.32 µM (active).

Which Potency does the source give for `CCNC(=O)Nc1ncc(-c2cc(-c3c(C)cc(OC)cc3C)nc(-c3cnccn3)n2)s1` here?
The Potency was “inactive”.

With `C/C=C(/C)C(=O)O[C@H]1C(C)=CC23C(=O)C(C=C(CO)[C@@H](O)[C@]12O)[C@H]1[C@@H](C[C@H]3C)C1(C)C` (stereo not given in full) as the compound, how does the Potency read?
Its Potency is 0.0166 µM (active).

With `CNC(=O)c1cc(Oc2ccc(NC(=O)Nc3ccc(Cl)c(C(F)(F)F)c3)c(F)c2)ccn1` as the compound, how does the Potency read?
The Potency was 0.296 µM (active).

For `COC1CC(O[C@H]2CC[C@]3(C)C4CC[C@@]5(C)C(=O)[C@]4(CC[C@@H]3C2)CC[C@@H]5C2=CC(=O)OC2)OC(C)C1OC1OC(COC2OC(CO)C(O)C(O)C2O)C(O)C(O)C1O` (stereo not given in full), which Potency is on record?
Its Potency is 1.1 µM (active).

For `O=C(O)c1ccccc1-c1ccc(C(F)(F)F)cc1`, which Potency is on record?
Its Potency is “inactive”.

With `Cc1cn(CCN2CCN(c3ccccc3-c3cc(C#N)cc(C(=O)NCCCN4CCCC4)c3)CC2)c2ccccc12` as the compound, how does the Potency read?
Its Potency is 3.72 µM (active).

For `CC(C)(C)c1ccc(S(=O)(=O)NCc2ccc(C(=O)Nc3cccnc3)cc2)cc1`, which Potency is on record?
Its Potency is 0.231 µM (active).

With `Nc1ncnc(Nc2ccc(OCc3ccccc3)c(Cl)c2)c1/C=N/OCCN1CCOCC1` as the compound, how does the Potency read?
The Potency was 8.33 µM (active).

Which Potency does the source give for `O=C(O)c1ccc(S(=O)(=O)N(Cc2ccc(OC(F)(F)F)cc2)c2ncc(C(F)(F)F)cc2Cl)cc1` here?
Its Potency is 20.6 µM (active).

Which Potency does the source give for `Cc1ccccc1N1CCN(S(=O)(=O)C[C@]23CC[C@H](C[C@@H]2NC(=O)[C@@H](N)CCS(C)(=O)=O)C3(C)C)CC1` here?
The Potency was “inactive”.

Which Potency does the source give for `CC(C)C(=O)O[C@@H]1[C@@H](O)[C@@H](O[C@H]2O[C@H](CO)[C@@H](O)[C@H](O)[C@H]2O)O[C@H](CO)[C@H]1O` here?
The Potency was “inactive”.

For `CC(=O)N[C@@H](CC(C)C)C(=O)N[C@@H](CCC(=O)O)C(=O)N[C@@H](CCC(=O)O)C(=O)N[C@@H](CC(=O)O)C(=O)Nc1ccc2c(C(F)(F)F)cc(=O)oc2c1`, which Potency is on record?
The Potency was “inactive”.

With `CC1(C)CC[C@]2(C(=O)OC3OC(CO)C(O)C(O)C3O)CC[C@]3(C)C(=CCC4[C@@]5(C)C[C@@H](O)[C@H](OC6OC(C(=O)O)C(O)C(O)C6O)C(C)(C)C5CC[C@]43C)[C@@H]2C1` (stereo not given in full) as the compound, how does the viability (% of control) read?
The viability (% of control) was 76.2% [at 9.25 µM].

With `COC(=O)[C@H]1[C@H]2C[C@@H]3c4[nH]c5cc(OC)ccc5c4CCN3C[C@H]2C[C@@H](OC(=O)COc2ccc(OC)cc2)[C@@H]1OC` as the compound, how does the Potency read?
The Potency was “inactive”.

For `O=C(COc1ccc(Cl)cc1)NC1CCC(NC(=O)COc2ccc(Cl)cc2)CC1` (stereo not given), which Potency is on record?
The Potency was “inactive”.

For `CC(O)/C=C/C1OC(=O)CC1Nc1ccc(C(=O)O)cc1` (stereo not given), which Potency is on record?
Its Potency is “inactive”.

With `Cc1ccc2nc(NC(=O)CSc3nc4c(c(=O)n3-c3ccc(F)cc3)SCC4)sc2c1` as the compound, how does the Potency read?
Its Potency is “inactive”.

With `CC(C)c1cc2c(cc1S(=O)(=O)O)[C@@]1(C)CCC[C@@](C)(C(=O)O)[C@@H]1CC2` as the compound, how does the Potency read?
Its Potency is “inactive”.

For `Cc1c(C)c2c(c(C)c1OC(=O)CCC(=O)OCCO)CC[C@@](C)(CCC[C@H](C)CCC[C@H](C)CCCC(C)C)O2`, which Potency is on record?
Its Potency is “inactive”.

With `C=CC(C)(O)CC/C=C(/C)COC(=O)C(C)C1CCC(C)(C=C)O1` (stereo not given) as the compound, how does the Potency read?
Its Potency is “inactive”.

With `O=C(Nc1ccc(Oc2ccc(Cl)cc2)c(Cl)c1)c1cc(I)cc(I)c1O` as the compound, how does the Potency read?
The Potency was “inactive”.

For `CNC(=S)NS(=O)(=O)c1cc(CCNC(=O)c2cc(Cl)ccc2OC)ccc1OC`, which Potency is on record?
Its Potency is “inactive”.

With `CC1(C)CC[C@]2(C(=O)O[C@@H]3O[C@H](CO)[C@@H](O)[C@H](O)[C@H]3O)CC[C@]3(C)C(=CCC4[C@@]5(C)C[C@@H](O)[C@H](O)[C@@](C)(CO)C5[C@H](O)C[C@]43C)C2[C@@H]1O` (stereo not given in full) as the compound, how does the Potency read?
The Potency was “inactive”.

With `CCOc1ccc(NC(=O)CC(C)O)cc1` (stereo not given) as the compound, how does the Potency read?
The Potency was “inactive”.

Which Potency does the source give for `CC(O)(CC(=O)O)CC(=O)O[C@@H]1[C@@H](O)[C@H](OCCc2ccccc2)O[C@H](CO)[C@H]1O` (stereo not given in full) here?
The Potency was “inactive”.

For `CN(C)CCCN=c1c2ccccc2n(C)c2[nH]c(=O)n(C)c(=O)c12`, which Potency is on record?
The Potency was 5.9 µM (active).

For `COc1ccc(C[C@@H](C)[C@@H](C)Cc2ccc(OC)c(OC)c2)cc1OC`, which Potency is on record?
The Potency was 6.61 µM (active).

For `O=C(CCCl)NCCc1ccccc1`, which Potency is on record?
Its Potency is “inactive”.

Which Potency does the source give for `C1Cc2[nH]nc(-c3nn[nH]n3)c2C1` here?
The Potency was “inactive”.

Which Potency does the source give for `CN1CCN(C(=O)C2CCCCC2)CC1` here?
The Potency was “inactive”.

With `Cc1[nH]c2ccc(F)cc2c1-c1nc2c3cccnc3c3ncccc3c2[nH]1` as the compound, how does the Potency read?
The Potency was 0.231 µM (active).

With `CCOC(=O)C=C[C@H](C[C@@H]1CCNC1=O)NC(=O)[C@@H](CC(=O)[C@@H](NC(=O)c1cc(C)on1)C(C)C)Cc1ccc(F)cc1` as the compound, how does the Potency read?
Its Potency is “inactive”.

For `CC1(C)SC2C(NC(=O)[C@H](C(=O)O)c3ccsc3)C(=O)N2C1C(=O)O` (stereo not given in full), which Potency is on record?
Its Potency is “inactive”.
